Laboratory results from PubChem BioAssay (NCATS).
Records with an inconclusive call do not appear. The source made the active and inactive calls. Calls follow the shape of the dose curve; as a rule, active = well fitted curve in the direction sought with a large enough effect in the repeat runs; inconclusive = weak or mixed curves; inactive = no such curve, though single readings can be large; an effect the other way counts as inactive or inconclusive.
Also: nearly all actives have a fitted effect of over 55% in size.
Potency is read from the fitted curve at half-maximal effect.

What follows are molecules tested against Cytochrome P450 2D6 (Homo sapiens) (UniProt P10635) (assay: Cytochrome P450 family 2 subfamily D member 6 (CYP2D6) small molecule antagonists: luciferase biochemical (cell-free) qHTS assay (AID 1645840)). Conditions: P450-Glo CYP2D6 enzyme, luciferin luminescence, 1 h; series mostly up to 57.4 µM.
Chain of Cytochrome P450 2D6 (Homo sapiens) (P10635 whole entry, looked up): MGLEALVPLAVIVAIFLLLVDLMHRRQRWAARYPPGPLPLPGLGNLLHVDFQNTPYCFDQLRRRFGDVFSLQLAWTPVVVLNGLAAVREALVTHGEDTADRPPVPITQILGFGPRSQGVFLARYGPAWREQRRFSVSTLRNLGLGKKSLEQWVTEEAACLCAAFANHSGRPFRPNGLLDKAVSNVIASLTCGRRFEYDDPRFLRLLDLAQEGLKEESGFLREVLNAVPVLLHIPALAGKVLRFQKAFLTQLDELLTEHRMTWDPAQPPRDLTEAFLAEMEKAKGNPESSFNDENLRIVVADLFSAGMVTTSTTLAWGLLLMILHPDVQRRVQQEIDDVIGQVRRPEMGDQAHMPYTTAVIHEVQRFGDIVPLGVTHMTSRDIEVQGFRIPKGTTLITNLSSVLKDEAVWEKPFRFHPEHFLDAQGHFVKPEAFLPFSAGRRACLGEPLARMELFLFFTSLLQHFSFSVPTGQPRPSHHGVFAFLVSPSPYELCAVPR
How it was run: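 P450-Glo luminescent screen: recombinant CYP2D6 enzyme–proluciferin substrate mix preincubated with compound 10 min at room temperature, then NADPH regeneration added for 1 h at room temperature. Detection reagent added for 20 min; luciferin light read as relative luminescence units.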
With CCc1c(O)cc(O)c(C(=O)c2ccc(OCCN3CCOCC3)c(OC)c2)c1CC(=O)N(CCOC)CCOC the Potency was “inactive”.
In the case of C[C@H](O)[C@@H]1C(=O)N2C(C(=O)O)=C(S[C@@H]3CN[C@H](CNS(N)(=O)=O)C3)[C@@H](C)[C@@H]12, the Potency is reported as “inactive”.
In the case of Cc1cnc(Nc2ccc(CN3CCOCC3)cc2)nc1Nc1cccc(S(=O)(=O)NC(C)(C)C)c1, the Potency is reported as 9.52 µM (active).
With NC(=O)c1cccc(-c2cccc(OC(=O)NC3CCCCC3)c2)c1 the Potency was “inactive”.
With CS(=O)(=O)N1CCc2c(-c3cnc(N)nc3)nc(N3CCOCC3)nc21 the Potency was “inactive”.
With Cc1ncc(-c2ccnc(Nc3ccc(S(C)(=O)=O)cc3)n2)n1C(C)C the Potency was “inactive”.
For FC(F)c1nc2ccccc2n1-c1nc(N2CCOCC2)nc(N2CCOCC2)n1, the Potency was “inactive”.
In the case of N#Cc1c(C2CCNCC2)cc(-c2c(O)cccc2OCC2CC2)nc1N, the Potency is reported as 0.674 µM (active).
In the case of C#Cc1cccc(Nc2ncnc3cc(OCCOC)c(OCCO)cc23)c1, the Potency is reported as 8.49 µM (active).
In the case of O=C1CSC(=O)N1C(CCc1ccncc1)COc1ccc(-c2cccc([N+](=O)[O-])c2)cc1 (stereo unspecified), the Potency is reported as “inactive”.
CC(O)(C#Cc1ccc2c(c1)N(c1nc(N)ncc1Cl)CC2)c1nccs1 (stereo unspecified) was tested, and the Potency was 9.52 µM (active).
With C=CC(=O)Nc1ccc2ncnc(Nc3ccc(OCc4cccc(F)c4)c(Cl)c3)c2c1 the Potency was “inactive”.
For c1ccc2c(Oc3nc(Nc4ccc(N5CCOCC5)cc4)c4ncn(C5CCCCC5)c4n3)cccc2c1, the Potency was “inactive”.
In the case of CN1CCc2c(c3ccccc3n2Cc2ccc(C(=O)NO)cc2)C1, the Potency is reported as 7.56 µM (active).
For Cc1coc2c1C(=O)C(=O)c1c-2ccc2c(C)cccc12, the Potency was 3.38 µM (active).
In the case of CC1=C(C(=O)Nc2cc3cn[nH]c3cc2F)C(c2ccc(Cl)cc2F)N=C(c2ccnc(Cl)c2)N1 (stereo unspecified), the Potency is reported as 6.74 µM (active).

Each molecule was assayed against Cytochrome P450 2C9 (Homo sapiens) (UniProt P11712) (assay: Cytochrome P450 family 2 subfamily C member 9 (CYP2C9) small molecule antagonists: luciferase biochemical (cell-free) qHTS assay (AID 1645842)). Conditions: P450-Glo CYP2C9 enzyme assay, luciferin luminescence; series mostly up to 57.4 µM.
Chain of Cytochrome P450 2C9 (Homo sapiens) (P11712 whole entry, looked up): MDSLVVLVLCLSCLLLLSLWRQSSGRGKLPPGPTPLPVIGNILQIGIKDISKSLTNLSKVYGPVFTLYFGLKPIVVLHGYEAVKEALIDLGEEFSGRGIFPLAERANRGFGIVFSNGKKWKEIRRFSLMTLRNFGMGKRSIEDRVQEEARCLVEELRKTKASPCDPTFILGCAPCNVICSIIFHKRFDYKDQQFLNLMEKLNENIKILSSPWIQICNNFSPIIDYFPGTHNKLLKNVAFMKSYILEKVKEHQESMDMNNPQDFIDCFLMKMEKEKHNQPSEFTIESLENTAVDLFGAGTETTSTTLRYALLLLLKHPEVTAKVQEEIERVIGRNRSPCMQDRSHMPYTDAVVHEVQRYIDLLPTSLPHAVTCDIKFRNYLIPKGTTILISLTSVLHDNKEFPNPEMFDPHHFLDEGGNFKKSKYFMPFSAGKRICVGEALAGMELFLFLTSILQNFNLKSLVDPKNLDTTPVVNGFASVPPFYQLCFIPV
How it was run: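 Luminescence, after 20 min with luciferin detection reagent, reflected CYP2C9 turnover during a 1 h NADPH-driven reaction at 37C. Enzyme-substrate mix contained 0.4% bovine serum albumin and was preincubated with compound 10 min at room temperature.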
CC(C)C[C@H](NC(=O)CNC(=O)c1cc(Cl)ccc1Cl)B1OC(=O)CC(CC(=O)O)(C(=O)O)O1 (stereo partly specified) was tested, and the Potency was “inactive”.
CCCCOc1ccc(C(=O)Nc2ccc(F)cc2F)cc1 was tested, and the Potency was 7.56 µM (active).
For Cc1cnc(Nc2ccc(CN3CCOCC3)cc2)nc1Nc1cccc(S(=O)(=O)NC(C)(C)C)c1, the Potency was 1.34 µM (active).
In the case of COc1ccc(C[C@@H](C)[C@@H](C)Cc2ccc(OC)c(OC)c2)cc1OC, the Potency is reported as 3.01 µM (active).
With NC(=O)c1cccc(-c2cccc(OC(=O)NC3CCCCC3)c2)c1 the Potency was “inactive”.
With CCOC(=O)[C@@H](N)Cc1ccc(-c2cc(O[C@H](c3ccc(Cl)cc3-n3ccc(C)n3)C(F)(F)F)nc(N)n2)cc1 the Potency was 6.01 µM (active).
For COc1ccc(S(=O)(=O)Nc2cccnc2Nc2ccc(O)cc2)cc1, the Potency was 8.49 µM (active).
In the case of O=C(O)c1ccc(Nc2ncc3c(n2)-c2ccc(Cl)cc2C(c2c(F)cccc2F)=NC3)cc1, the Potency is reported as 21.3 µM (active).
For Cc1ncc(-c2ccnc(Nc3ccc(S(C)(=O)=O)cc3)n2)n1C(C)C, the Potency was 3.79 µM (active).
For Oc1ccc([C@@H]2Oc3ccc(O)cc3[C@@H]3CCC[C@@H]32)cc1, the Potency was “inactive”.
For FC(F)c1nc2ccccc2n1-c1nc(N2CCOCC2)nc(N2CCOCC2)n1, the Potency was 1.69 µM (active).
For Cc1cnc(Nc2ccc(N3CCN(C)CC3)cc2)nc1Nc1cccc(S(=O)(=O)NC(C)(C)C)c1, the Potency was “inactive”.
For N#Cc1c(C2CCNCC2)cc(-c2c(O)cccc2OCC2CC2)nc1N, the Potency was 8.49 µM (active).
For Cc1ccccc1C(=O)Nc1ccc(C(=O)N2CCCC(O)c3cc(Cl)ccc32)c(C)c1 (stereo unspecified), the Potency was 27.5 µM (active).
Cc1cncc2cccc(S(=O)(=O)N3CCCN(C(=O)CN)C[C@@H]3C)c12 was tested, and the Potency was 19 µM (active).
For CC(O)(C#Cc1ccc2c(c1)N(c1nc(N)ncc1Cl)CC2)c1nccs1 (stereo unspecified), the Potency was 1.07 µM (active).
For C=CC(=O)Nc1ccc2ncnc(Nc3ccc(OCc4cccc(F)c4)c(Cl)c3)c2c1, the Potency was 3.38 µM (active).
In the case of c1ccc2c(Oc3nc(Nc4ccc(N5CCOCC5)cc4)c4ncn(C5CCCCC5)c4n3)cccc2c1, the Potency is reported as 4.77 µM (active).
In the case of CN1CCc2c(c3ccccc3n2Cc2ccc(C(=O)NO)cc2)C1, the Potency is reported as “inactive”.
For Cc1coc2c1C(=O)C(=O)c1c-2ccc2c(C)cccc12, the Potency was 9.52 µM (active).
In the case of c1cncc(CN2CCC(n3ncc4c(N5CCOCC5)nc(-c5ccc6[nH]ccc6c5)nc43)CC2)c1, the Potency is reported as 1.9 µM (active).
With CC1=C(C(=O)Nc2cc3cn[nH]c3cc2F)C(c2ccc(Cl)cc2F)N=C(c2ccnc(Cl)c2)N1 (stereo unspecified) the Potency was 3.79 µM (active).
CC(C)n1cnc2c(NCCc3ccc(O)cc3)nc(-c3csc4ccccc34)nc21 was tested, and the Potency was 2.68 µM (active).
In the case of FC(F)(F)c1ccc(Nc2nc3ccc(Oc4ccnc(-c5ncc(C(F)(F)F)[nH]5)c4)cc3[nH]2)cc1, the Potency is reported as 23.9 µM (active).
For C=Cc1c(C)c2cc3nc(cc4[nH]c(cc5nc(cc1[nH]2)C(C)=C5CCC(=O)O)c(CCC(=O)OC)c4C)[C@@]1(C)C3=CC=C(C(=O)OC)[C@H]1C(=O)OC, the Potency was 26.8 µM (active).
